This is an account of results in PubChem BioAssay AID1851 (National Center for Advancing Translational Sciences (NCATS), 2009).

“And” between values parts separate entries of the source, which are not always exact repeats. Equal entries are not always repeated. The campaign covered roughly 16,000 compounds. About 5,100 (32%) were called active. About 25% were inconclusive and are not listed. The list shows a part of the results. A number with no mark means an inactive call. The call rests on the fitted dose curve; in most records, active means well fitted curve in the direction sought with a large enough effect; inconclusive means small, poorly fitted or top-dose-only effect, or effect the other way; inactive means no such curve, though single readings can be large or run the other way.
On the % scale 0 is the no-effect control and ±100 the full control effect.

Sequence of Cytochrome P450 3A4 (Homo sapiens) (P08684 whole entry, looked up): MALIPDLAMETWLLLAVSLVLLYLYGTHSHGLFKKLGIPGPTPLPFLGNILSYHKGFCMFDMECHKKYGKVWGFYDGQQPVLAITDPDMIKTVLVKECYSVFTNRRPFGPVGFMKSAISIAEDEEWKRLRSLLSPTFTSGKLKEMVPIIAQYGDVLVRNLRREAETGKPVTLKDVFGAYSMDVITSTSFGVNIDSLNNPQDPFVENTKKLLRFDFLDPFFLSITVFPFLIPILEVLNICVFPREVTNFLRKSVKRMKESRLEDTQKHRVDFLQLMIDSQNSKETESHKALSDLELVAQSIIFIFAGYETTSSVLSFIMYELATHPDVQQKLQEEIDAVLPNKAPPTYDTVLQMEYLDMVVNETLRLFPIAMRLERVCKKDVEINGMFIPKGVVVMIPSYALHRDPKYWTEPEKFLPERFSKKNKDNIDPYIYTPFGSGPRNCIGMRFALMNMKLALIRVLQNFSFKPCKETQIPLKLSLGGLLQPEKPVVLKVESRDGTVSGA

The experiment has as its target Cytochrome P450 3A4 (Homo sapiens) (UniProt P08684). The experiment can be described thus: Cytochrome panel assay with activity outcomes. Particulars: recombinant CYP, pro-luciferin dealkylation, luminescence, p450-cyp3a4; series mostly up to 57.1 µM; activity, negative = inhibition: at the top concentration.
In the case of `O=C1N[C@@]2(CN3CCC2CC3)C(=O)N1CN(Cc1ccccc1)c1ccccc1`, the activity, negative = inhibition is 1.78% [at 11.4 µM].
Take `CC(C)CC(=O)C[C@H](O)C(Cl)(Cl)Cl`: the activity, negative = inhibition is 1.61% [at 11.4 µM].
In the case of `CC1(C)N(O)C(c2ccc(C(=O)O)cc2)=[N+]([O-])C1(C)C`, the “activity, negative = inhibition” value is -3.6%.
Consider `NNC(N)=O`, for which the “activity, negative = inhibition” value is -9.12%.
Regarding `CC(=O)O[C@@H]1CN2CCC1CC2`, the “activity, negative = inhibition” value was -14.7%.
Consider `CN(C)CCN(C)CCc1ccc(Cl)c(Cl)c1`, for which the “activity, negative = inhibition” value is -44.5%.
Same read-out and setting: for `CC[N+](CC)(CCNC(=O)C(=O)NCC[N+](CC)(CC)Cc1ccccc1Cl)Cc1ccccc1Cl` the value was -14.7%; for `CN1CC[C@]2(C)c3cc(O)ccc3N(C)[C@@H]12`, “inactive”.
With `C=CCN1C(=O)c2ccccc2Sc2ccc(C(=O)N3CCC4(CC3)OCCO4)cc21`, the AC50 (commonly the concentration giving half of the maximal activity seen) was 3.98 µM (active).
As to `N#Cc1ccc(CN2CC[C@@]3(CCCN(C(=O)Oc4ccccc4)C3)C2)cc1`, the AC50 is 7.94 µM (active).
With `O=C1CN=C(c2cccs2)c2c(sc3c2CCCC3)N1`, the AC50 is 15.8 µM (active).
Still for that read-out and setting: for `CCS(=O)(=O)Nc1cccc(C(=C2CCCCC2)c2cnc[nH]2)c1` the value was 0.316 µM (active).
Take `NC(N)=Nc1ccc2[nH]c3c(c2c1)C[C@]1(O)[C@@H]2Cc4ccc(O)c5c4[C@]1(CCN2CC1CC1)[C@@H]3O5`: the activity, negative = inhibition result was “inactive”.
Consider `O=P(O)(O)c1ccccc1` (tested in a mixture with another compound), for which the activity, negative = inhibition was -7.35% [at 11.4 µM].
Consider `COc1ccc(C[C@H]2NC[C@H](O)[C@@H]2OC(C)=O)cc1`, for which the “activity, negative = inhibition” value was -6.91%.
Regarding `Cn1c(O)c(C(=N)COc2ccccc2)c(=O)n(C)c1=O`, the “activity, negative = inhibition” value is -18.1%.
Turning to `COc1cc2cc(c1Cl)N(C)C(=O)C[C@H](OC(=O)C(C)C)[C@]1(C)O[C@@H]1[C@@H](C)[C@H]1C[C@](O)(NC(=O)O1)[C@@H](OC)/C=C\C=C(\C)C2`, the activity, negative = inhibition was -29.4% [at 11.4 µM].
For the compound `CCOC(=O)C1=C(C)OC(N)=C(C#N)C12C(=O)N(C)c1ccccc12` (stereo not given), the AC50 is 6.31 µM (active).
For the compound `COc1ccc2c(c1)[C@]13CCCC[C@@H]1[C@H](C2)NCC3`, the AC50 is 15.8 µM (active).
In the case of `O=C1CC[C@]2(O)[C@H]3Cc4ccc(O)c5c4[C@@]2(CCN3CC2CC2)[C@@H]1O5`, the activity, negative = inhibition was -5.91% [at 25.6 µM].
On to `C[C@@H](COc1ccccc1)N(CCCl)Cc1ccccc1`, for which the “activity, negative = inhibition” value is -18.7% [at 25.6 µM].
As for `O=C(NC1CCCCC1)NC1CC2CCC(C1)N2Cc1nnnn1Cc1ccc2c(c1)OCO2` (stereo not given), the AC50 is 3.16 µM (active).
With `Cc1cc(OC(=O)CCCNC(=O)OC(C)(C)C)c2c3c(c(=O)oc2c1)CCC3`, the activity, negative = inhibition was 4.44% [at 2.29 µM].
Consider `CC(C)(c1ccc(OC[C@@H]2CO2)cc1)c1ccc(OC[C@H]2CO2)cc1`, for which the “activity, negative = inhibition” value was -15.7%.
With `O=C(O)c1ccccc1-c1c2cc(Br)c(=O)cc-2oc2[c]([Hg])c(O)c(Br)cc12`, the activity, negative = inhibition entry is “inactive”.
The same measure, in the same setting: for `COc1cc2c(cc1OC)[C@H](C)NCC2` the value was -4.58% [at 25.6 µM]; for `CC(=O)OCC(=O)[C@@H]1CC[C@H]2[C@H]3CC[C@H]4C[C@@H](O)CC[C@]4(C)[C@@H]3C(=O)C[C@@]12C`, -27.9% [at 25.6 µM].
For the compound `C=C[C@]12CN(C)[C@H]3C1[C@@]1(C(=O)Nc4ccccc41)[C@H]1C[C@H]2[C@H]3CO1`, the “activity, negative = inhibition” value is -22.4% [at 25.6 µM].
In the case of `CN1CCN(C(=O)O[C@@H]2c3nccnc3C(=O)N2c2ccc(Cl)cn2)CC1`, the “activity, negative = inhibition” value was -19.1%.
Take `CC(=O)Nc1ccccc1C(=O)OCC(=O)c1ccc2ccccc2c1`: the “activity, negative = inhibition” value was 7.07%.
In the case of `O=C(Nc1cccc2ccccc12)c1nn(C23CC4CC(CC(C4)C2)C3)cc1Br`, the “activity, negative = inhibition” value is -0.237%.
Still for that read-out and setting: for `C[C@]12CC[C@H]3c4ccc(O)cc4CC[C@@H]3[C@H]1CC[C@@H]2OP(=O)(O)O` the value was 0.528% [at 11.4 µM].
Take `CN1C(=O)C(=Cc2ccc(N3CCCCCC3)o2)C(=O)N(C)C1=S`: the AC50 was 3.98 µM (active).
In the case of `CS(=N)(=O)CC[C@H](N)P(=O)(O)O` (stereo not given in full), the activity, negative = inhibition was 1.43% [at 11.4 µM].
For the compound `COc1ccc(NC(=O)NC2CC3CCCC(C2)N3Cc2ccccc2)cc1` (stereo not given), the “activity, negative = inhibition” value was 16.8%.
In the case of `O=P(O)(O)CCP(=O)(O)O`, the activity, negative = inhibition is 6.5% [at 11.4 µM].
Still for that read-out and setting: for `c1ccc2c([C@@H]3CCN(CCN4CCOCC4)C3)c[nH]c2c1` the value was -4.68% [at 11.4 µM]; for `O=C(Oc1ccc(S(=O)(=O)F)cc1F)c1ccccc1Cl`, -5.64% [at 11.4 µM].
As for `CN1[C@@H]2CC[C@H]1CC(O)C2` (stereo not given in full), the activity, negative = inhibition was 0.0981% [at 25.6 µM].
The same measure, in the same setting: for `CC(N)Cc1ccccc1Sc1ccc(O)cc1` (stereo not given) the value was 13.2% [at 2.29 µM]; for `CC(C)[C@@H](C)/C=C\[C@@H](C)[C@@H]1CC[C@H]2C3=CC=C4C[C@@H](O)CC[C@]4(C)[C@H]3CC[C@]21C`, 10.4% [at 11.4 µM].
As to `COC(=O)[C@H]1C(=O)c2ccccc2O[C@@](C(=O)OC)(c2ccccc2)[C@@H]1c1ccccc1`, the AC50 is 3.98 µM (active).
In the case of `CCN(CC)c1ccc(/C=C2/C(=O)NC(=O)N(CC3CCCO3)C2=O)cc1` (stereo not given), the “activity, negative = inhibition” value is -15.9%.
The same measure, in the same setting: for `C[C@H](NC(C)(C)C)C(=O)c1cccc(Cl)c1` the value was “inactive”; for `O=P(Nc1ccccc1)(Nc1ccccc1)Oc1cccc(Cl)c1`, -28.2% [at 2.29 µM].
For `C[C@@]12CC[C@H](O[C@@H]3O[C@H](CO)[C@@H](O)[C@H](O)[C@@H]3O)C[C@@H]1CC[C@H]1[C@H]2CC[C@@]2(C)[C@@H](C3=CCOC3=O)CC[C@]12O`, the activity, negative = inhibition was 0.209% [at 11.4 µM].
Still for that read-out and setting: for `O=[N+]([O-])c1ccc(N2CCNCC2)cc1NC1CC1` the value was 1.13% [at 2.29 µM]; for `COC(=O)[C@@H]1c2cc3c(c(O)c2[C@@H](O)C[C@]1(C)O)C(=O)c1c(O)cc2c(c1C3=O)O[C@H]1O[C@@]2(C)[C@@H](O)[C@H](N(C)C)[C@H]1O`, -12% [at 11.4 µM].
On the same count and under the same terms, for `N[C@@H](Cn1ccc(=O)n(Cc2ccc(C(=O)O)cc2)c1=O)C(=O)O` the value was -7.16%; for `N=C(N)SCc1ccc(Cl)c2ccccc12` (tested in a mixture with another compound), -2.18% [at 11.4 µM] and 15.2% [at 11.4 µM].
For `C(=C/c1ccccc1)/CN1CCN(CCOC(c2ccccc2)c2ccccc2)CC1`, the “activity, negative = inhibition” value was -20.7%.
In the case of `C[C@H]1CC[C@@]2(NC1)O[C@@H]1C[C@H]3[C@@H]4CC[C@@H]5C[C@@H](O)CC[C@@]5(C)[C@@H]4CC[C@]3(C)[C@@H]1[C@@H]2C`, the “activity, negative = inhibition” value is -6.73% [at 25.6 µM].
On the same count and under the same terms, for `NS(=O)(=O)c1ccc(-c2ccc([As](=O)(O)O)cc2)cc1` the value was -4.52% [at 11.4 µM].
Take `C[C@@H]1CC[C@@H]2N(C1)C[C@H]1[C@@](O)([C@H](O)C[C@]3(O)[C@H]4CC[C@H]5[C@]6(O)O[C@]4(C[C@]13O)[C@@]5(C)CC[C@@H]6O)[C@@]2(C)O`: the activity, negative = inhibition was -1.62% [at 11.4 µM].
Same read-out and setting: for `c1ccc(CN2CCCC3(CCNCC3)C2)cc1` the value was -19.6%.
